Screens deposited in PubChem by several laboratories.
NTR1 ag = agonists of human neurotensin receptor NTR1 | activation, % at 20 µM | hit rate 0.17% among 330,000 | AID 493036 | NTR1-U2OS beta-arrestin-GFP spot imaging, agonist mode;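 active means activation at or above 40% of the spot to cytoplasm intensity ratio, with at least 20 cells analyzed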;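 further: 0% = DMSO without peptide and 100% = 100 nM NTR1 peptide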
Target sequence (P30989 whole entry, looked up): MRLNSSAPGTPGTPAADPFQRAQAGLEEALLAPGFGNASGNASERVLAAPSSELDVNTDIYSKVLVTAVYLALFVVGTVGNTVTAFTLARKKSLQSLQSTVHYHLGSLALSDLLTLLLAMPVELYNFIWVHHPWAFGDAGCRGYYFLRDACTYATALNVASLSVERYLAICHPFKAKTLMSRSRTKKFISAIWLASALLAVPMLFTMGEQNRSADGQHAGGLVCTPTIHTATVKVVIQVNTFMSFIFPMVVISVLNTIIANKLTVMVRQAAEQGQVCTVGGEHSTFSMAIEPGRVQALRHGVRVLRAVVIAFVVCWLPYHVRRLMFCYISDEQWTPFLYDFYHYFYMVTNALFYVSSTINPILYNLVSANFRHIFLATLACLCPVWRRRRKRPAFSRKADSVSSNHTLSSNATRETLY
CRFR2-BP ag = agonists of human CRF-binding protein/CRF-R2 receptor complex; HEK293 CRF-R2/CRF-BP, calcium dye fluorescence (FLIPR); percent of saturating CRF peptide response; activation, % at 13.2 µM; hit rate 0.46% among 350,000; AID 588473;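 active means activation of at least 50%, plus an integration ratio under a set limit after plate pattern correction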;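 further: plate controls were neutral control wells without compound for no effect and CRF at EC100 for full effect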
V-ATPase pHluor = regulators of yeast V-ATPase proton transport | hit rate 0.37% among 350,000 | AID 504577 | response, % at 10 µM | S. cerevisiae, pHLuorin cytosolic pH fluorescence; in the data active means response mostly above about 7.3%, no sharp cut-off; inactive means mostly below about 5.4%; further: actives read high
CRFBP-R2 block = blocks CRF-induced signaling of the CRF-BP/CRF-R2 complex; HEK293 CRF-R2/CRF-BP, CRF-induced calcium fluorescence; inhibition, % at 11.8 µM; hit rate 0.59% among 350,000; AID 588475;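 active means inhibition of the ligand-induced calcium signal above about 50% at the single tested concentration, limit read from the data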
* hit, by the source's call. In the library only some 1.5% were active in any assay of this set; here they are far more common.

How did COc1ccc(C2CC(c3ccccc3C(F)(F)F)=NN2c2ccc(S(N)(=O)=O)cc2)cc1 (stereo unspecified) do in these assays?
NTR1 ag: 9.9; CRFR2-BP ag: 5.3; V-ATPase pHluor: -2.7; CRFBP-R2 block: 58.8*

What do the screens show for `CN(CC(=O)Nc1cccc(F)c1)C(=O)CCNC(=O)c1ccco1`?
NTR1 ag: 0.0; CRFR2-BP ag: 0.6; V-ATPase pHluor: 0.2; CRFBP-R2 block: 2.0

How did Cc1n[nH]c(C)c1N1C(=O)c2cccc3c(N4CCCCCC4)ccc(c23)C1=O do in these assays?
NTR1 ag: -4.8; CRFR2-BP ag: 399.5*; V-ATPase pHluor: -14.3; CRFBP-R2 block: -375.4

Results for COc1ccc(N=C(c2ccccc2)c2c(C)[nH]n(-c3ccccc3)c2=O)c(OC)c1 ?
NTR1 ag: 3.4; CRFR2-BP ag: 0.0; V-ATPase pHluor: 0.2; CRFBP-R2 block: 15.8

What do the screens show for `CC(=O)Nc1ccc(NC(=O)C(C)OC(=O)c2cccc(S(=O)(=O)N3CCCCCC3)c2)cc1` (stereo unspecified)?
NTR1 ag: -0.4; CRFR2-BP ag: -0.2; V-ATPase pHluor: 15.3*; CRFBP-R2 block: 8.3

What do the screens show for `Cc1ccc(C)c(OCCC(=O)OCC(=O)N2CCN(S(=O)(=O)c3ccc(Cl)cc3)CC2)c1`?
NTR1 ag: 3.6; CRFR2-BP ag: -5.0; V-ATPase pHluor: -1.2; CRFBP-R2 block: 13.5

How did O=C(COC(=O)CCc1ccc(S(=O)(=O)N2CCOCC2)cc1)Nc1ccccc1OC(F)F do in these assays?
NTR1 ag: -0.3; CRFR2-BP ag: 2.4; V-ATPase pHluor: 1.8; CRFBP-R2 block: 105.0*

How did Cn1c(=O)c2[nH]c(-c3ccccc3)c(O)c2n(C)c1=O do in these assays?
NTR1 ag: 0.2; CRFR2-BP ag: 69.7*; V-ATPase pHluor: -2.0; CRFBP-R2 block: -43.0

What do the screens show for `CC1(C)CC(=O)C2=C(C1)NC(=O)NC2c1ccccc1` (stereo unspecified)?
NTR1 ag: -1.3; CRFR2-BP ag: -3.0; V-ATPase pHluor: -1.3; CRFBP-R2 block: 10.2

How did CC(=O)NC(Cc1ccccc1)C(=O)N1CCN(C(=O)c2ccco2)CC1 (stereo unspecified) do in these assays?
NTR1 ag: -0.9; CRFR2-BP ag: -0.5; V-ATPase pHluor: -5.0; CRFBP-R2 block: 19.6

What do the screens show for `CCOc1ccc(C2C(C#N)=C(N)N3C(=C2C#N)Sc2ccccc23)cc1` (stereo unspecified)?
NTR1 ag: 5.9; CRFR2-BP ag: 92.7*; V-ATPase pHluor: 0.4; CRFBP-R2 block: -115.9

What do the screens show for `C[C@@H](C(=O)Nc1nccs1)N1C(=O)C2CC=CCC2C1=O` (stereo partly specified)?
NTR1 ag: 3.2; CRFR2-BP ag: -0.3; V-ATPase pHluor: -1.7; CRFBP-R2 block: 3.1

How did CC(NC(=O)Nc1nnc(C(F)(F)F)s1)(C(F)(F)F)C(F)(F)F do in these assays?
NTR1 ag: 3.2; CRFR2-BP ag: 59.4*; V-ATPase pHluor: 4.5; CRFBP-R2 block: 28.1

Results for CCCCCOC(=O)C1=C(C)NC(=O)NC1c1ccc(N(C)C)cc1 (stereo unspecified) ?
NTR1 ag: -0.6; CRFR2-BP ag: -0.2; V-ATPase pHluor: 2.4; CRFBP-R2 block: -9.3

What do the screens show for `Cc1ccc(S(=O)(=O)Nc2ccccc2F)cc1C(=O)NCc1ccco1`?
NTR1 ag: -0.3; CRFR2-BP ag: 0.6; V-ATPase pHluor: 6.3; CRFBP-R2 block: -2.8

How did CC1CCN(C(=O)COC(=O)Cc2c[nH]c3ccccc23)CC1 do in these assays?
NTR1 ag: -1.8; CRFR2-BP ag: 1.6; V-ATPase pHluor: 13.1*; CRFBP-R2 block: 0.6

Results for O=C(c1ccc(NS(=O)(=O)c2cccc([N+](=O)[O-])c2)cc1)N1CCCCCC1 ?
NTR1 ag: 0.2; CRFR2-BP ag: 6.3; V-ATPase pHluor: -2.2; CRFBP-R2 block: 114.7*

Results for CC1CC(C)(C)N(C(=O)CN2CCN(C)CC2)c2ccccc21 (stereo unspecified) ?
NTR1 ag: 0.7; CRFR2-BP ag: 0.7; V-ATPase pHluor: -0.1; CRFBP-R2 block: -8.9

Results for Cc1ccc(NC(=O)CC2Nc3ccccc3NC2=O)cc1Cl (stereo unspecified) ?
CRFR2-BP ag: 1.0; V-ATPase pHluor: 0.6; CRFBP-R2 block: -3.2

How did CCCN(C(=O)c1cc(Cl)nc2ccccc12)C1CCS(=O)(=O)C1 (stereo unspecified) do in these assays?
NTR1 ag: 1.2; CRFR2-BP ag: -1.5; V-ATPase pHluor: -3.1; CRFBP-R2 block: 75.1*

Results for CCN1CCN(C(=O)C2COc3ccccc3O2)CC1 (stereo unspecified) ?
NTR1 ag: 0.1; CRFR2-BP ag: 0.9; V-ATPase pHluor: 7.9; CRFBP-R2 block: -4.2

What do the screens show for `O=C(c1cccc(S(=O)(=O)N2CCOCC2)c1)N(Cc1ccc(F)cc1)Cc1ccco1`?
NTR1 ag: 0.6; CRFR2-BP ag: -1.0; V-ATPase pHluor: -3.0; CRFBP-R2 block: 55.2*

Results for COc1ccc(C(=O)NC(=S)NNC(=O)c2ccccc2O)cc1 ?
NTR1 ag: 1.4; CRFR2-BP ag: 58.7*; V-ATPase pHluor: -0.4; CRFBP-R2 block: 2.7

What do the screens show for `CCOC(=O)/C(C#N)=C\c1ccc(N2CCN(C/C=C/c3ccccc3)CC2)cc1`?
NTR1 ag: 0.8; CRFR2-BP ag: 54.6*; V-ATPase pHluor: 0.8; CRFBP-R2 block: -61.8
